Test results: PubChem BioAssay (EPA / NIEHS)
The source made the active and inactive calls. Rule for the calls: active = hit-call score of the fitted dose curve at least 0.9, where 1 is the maximum; inactive = score below 0.9.

Target: Transcription factor E2F1 (Homo sapiens) (UniProt Q01094)
Test: ATG_E2F_CIS: Attagene CIS-FACTORIAL HepG2 Assay for human E2F Transcription Factor 1 (AID 2282935)
Conditions: HepG2 Attagene cis-reporter, E2F reporter RNA transcripts; actives raise or lower the signal
Protocol: ATG_CIS is a cell-based, multiplexed-readout assay that uses HepG2, a human liver cell line, with measurements taken at 24 hours after chemical dosing in a 24-well plate.ATG_E2F_CIS is one of 52 assay component(s) measured or calculated from the ATG_CIS assay. It is designed to make measurements of mRNA induction, a form of inducible reporter, as detected with fluorescence intensity signals by Reverse transcription polymerase chain reaction (RT-PCR) and Capillary electrophoresis technology.Data from the assay component ATG_E2F_CIS was analyzed into 1 assay endpoint. This assay endpoint, ATG_E2F_CIS, was analyzed with bidirectional fitting relative to DMSO as the negative control and baseline of activity. Using a type of inducible reporter, measures of mRNA for gain or loss-of-signal activity can be used to understand the reporter gene at the transcription factor-level as they relate to the gene E2F1. Furthermore, this assay endpoint can be referred to as a primary readout, because this assay has produced multiple assay endpoints where this one serves a reporter gene function. To generalize the intended target to other relatable targets, this assay endpoint is annotated to the dna binding intended target family, where the subfamily is E2F transcription factor.
Human liver HepG2 cells are transiently transfected with multiple reporter transcription units (MRTUs) in 6-well plates using FuGene 6 reagent (Roche; 3 ml FuGene/1 mg DNA). The MRTU constructs are regulated by a cis-regulating element (promoter). […] A major difference between the CIS and TRANS system is that in CIS activities of endogenous TFs are measured, whereas the TRANS assay evaluates changes in activities of exogenous, chimeric NR-Gal4 proteins. […] At the end of 24 hour incubation, total RNA was isolated using TriZol reagent (Invitrogen). The isolated RNA is then reverse-transcribed using oligo(dT) primer and Mo-MLV reverse transcriptase (Invitrogen) with DNAse I (Ambion) treatment for 30 min. The one-tenth of the produced cDNA was amplified by PCR using Taq DNA polymerase (Invitrogen) and two reporter sequence-specific primers. The PCR products were fluorescently labeled by primer extension with 6-arboxyfluorescein (6-FAM) 5'-labeled reporter sequence-specific primer (2 min at 95 C, 20 s at 68 C and 10 min at 72 C) and these products were digested with 5U of HpaI (New England Biolabs) for 2h at 37 C. The fragments were purified using Qiaquick PCR columns (Qiagen), analyzed on an ABI 3130xL genetic analyzer (Applied Biosystems) with peak positions identified by using a set of X-rhodamine (ROX)-labeled MapMarker1000 molecular weight standards (BioVentures). The raw capillary electrophoresis data was processed using Attagraph software (Attagene).

Chain of Transcription factor E2F1 (Homo sapiens) (Q01094 whole entry, looked up): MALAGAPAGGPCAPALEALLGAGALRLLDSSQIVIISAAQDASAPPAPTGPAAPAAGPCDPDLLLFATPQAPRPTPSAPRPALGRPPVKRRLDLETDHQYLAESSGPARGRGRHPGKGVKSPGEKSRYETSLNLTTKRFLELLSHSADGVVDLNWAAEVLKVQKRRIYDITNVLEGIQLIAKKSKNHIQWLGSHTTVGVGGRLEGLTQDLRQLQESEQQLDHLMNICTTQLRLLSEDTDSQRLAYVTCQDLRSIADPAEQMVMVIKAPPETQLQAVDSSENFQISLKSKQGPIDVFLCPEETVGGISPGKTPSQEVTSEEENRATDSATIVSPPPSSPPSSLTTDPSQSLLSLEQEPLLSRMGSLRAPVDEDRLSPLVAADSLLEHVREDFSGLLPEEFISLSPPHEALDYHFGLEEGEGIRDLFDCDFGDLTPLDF

SMILES	outcome	AC50
CCCCC/C=C\C=C\C(=O)OCC	inactive	
COc1cc(OC)c2ccc(=O)oc2c1	inactive	
CCC(CC)CO	inactive	
CC(C)OB(OC(C)C)OC(C)C	inactive	
CCCCCC#CC(=O)OC	inactive	
CCCCCCC(O)CCOC(C)=O (stereo not given)	inactive	
CCCCCCCCOC(=O)c1ccc(O)cc1	inactive	
CC(=O)c1ccc(C)cc1	inactive	
CC(C)N(c1ccccc1)C(C)C	inactive	
CC(C)COC(=O)c1ccccc1O	inactive	
O=C1CCC(=O)N1	inactive	
CC(=O)CCC=C(C)CCC=C(C)C	inactive	
O=S(=O)(O)c1cc(S(=O)(=O)O)c2c(N=Nc3ccccc3)c(O)ccc2c1	inactive	
CCCCCCCCCOS(=O)(=O)O	inactive	
CC1=CC[C@@H](C(C)(C)O)CC1	inactive	
COc1ccc2[nH]cc(CCNC(C)=O)c2c1	inactive	
C[N+](C)(C)CCO	inactive	
CC(=O)N(C)C	inactive	
C1COCO1	inactive	
CC(C)(C)c1cc(CCC(=O)OCCSCCOC(=O)CCc2cc(C(C)(C)C)c(O)c(C(C)(C)C)c2)cc(C(C)(C)C)c1O	inactive	

SMILES	outcome	AC50
CC(C)Cc1ccccc1	inactive	
CC1=CC[C@@H]2C[C@H]1C2(C)C	inactive	
COc1ccc(OC)cc1	inactive	
CC(=O)CCc1ccc(O)cc1	inactive	
CCc1cccc(O)c1	inactive	
OCC=Cc1ccccc1	inactive	
CCCCCCCCCCCCN1CCOCC1	inactive	
C=CC(=O)OCC(CO)(COC(=O)C=C)COC(=O)C=C		27 µM (active)
CCOCC(C)O (stereo not given)	inactive	
CC(=O)OC/C=C(C)/C=C/C=C(C)/C=C/C1=C(C)CCCC1(C)C	inactive	
O=C(O)c1cc2ccccc2cc1O	inactive	
CC(=O)c1ccc(O)cc1	inactive	
NC(=O)c1c(Cl)cccc1Cl	inactive	
FC(F)(F)c1ccc(Cl)c(Cl)c1	inactive	
CC(C)(CO)CO	inactive	
CC(C)(C)c1ccc(S)cc1	inactive	
CCC(=O)OC(C)(C)C1CC=C(C)CC1 (stereo not given)	inactive	
CC(C)Cc1ccc(C(C)C(=O)O)cc1 (stereo not given)	inactive	
CCCCOCCOCCO	inactive	
CC(=O)C1C(=O)C=C(C)OC1=O (stereo not given)	inactive	
